From ChEMBL document CHEMBL3988442, “University of Dundee, Small-Polar-MMV Screening Library” (2021)

Tests used:
[1] = target: T1, Aspartate--tRNA(Asp/Asn) ligase (Mycobacterium tuberculosis (strain ATCC 25618 / H37Rv)) (UniProt P9WFW3); assay: Assay for Asp RNA synthetase-1 from Mycobacterium tuberculosis; assay type: functional; design: scale not given: direction of the effect not stated beside the values; conditions: 30 µM; note: in the data most compounds retested in dose-response had high values
T1 sequence (whole entry): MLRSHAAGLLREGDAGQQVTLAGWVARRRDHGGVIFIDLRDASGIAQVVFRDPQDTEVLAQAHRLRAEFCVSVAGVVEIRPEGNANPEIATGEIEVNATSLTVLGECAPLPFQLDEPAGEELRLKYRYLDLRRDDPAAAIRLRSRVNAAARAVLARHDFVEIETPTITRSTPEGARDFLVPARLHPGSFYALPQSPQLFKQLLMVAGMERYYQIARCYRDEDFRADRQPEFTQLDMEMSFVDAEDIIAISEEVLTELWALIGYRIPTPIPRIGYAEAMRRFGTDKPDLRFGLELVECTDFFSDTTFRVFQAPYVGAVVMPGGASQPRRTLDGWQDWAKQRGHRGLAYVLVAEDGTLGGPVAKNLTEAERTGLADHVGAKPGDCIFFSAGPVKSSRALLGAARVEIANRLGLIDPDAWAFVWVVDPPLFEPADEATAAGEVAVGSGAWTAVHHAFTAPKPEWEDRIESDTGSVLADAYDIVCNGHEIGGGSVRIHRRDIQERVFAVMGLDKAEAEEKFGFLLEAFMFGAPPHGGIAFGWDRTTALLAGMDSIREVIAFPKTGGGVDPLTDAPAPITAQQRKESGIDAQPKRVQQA

[2] = target: Shiga toxin 2 (Escherichia coli O157:H7) (UniProt P09385+P09386); assay: E. coli 0.157:H7 Shiga Toxin SOP - stx2 screening assay; assay type: functional; design: scale not given: direction of the effect not stated beside the values; conditions: 30 µM

| Structure (SMILES) | Percent Effect [1] [%] | Percent Effect [2] [%] |
| --- | --- | --- |
| CCn1ccnc1CN1CCCN(C(=O)c2cccn2C)CC1 | -3.17 | 5.64 |
| CN(Cc1nnc2n1CCC2)C(=O)NCCc1ccc2c(c1)OCO2 | 10.3 | 19.1 |
| Cc1ncc(-c2ccnc(N3CCCCC3)n2)c(=O)[nH]1 | -2.84 | -19.6 |
| COc1ccccc1CC(=O)N1CCC(NCc2c[nH]nc2C)CC1 | 4.54 | 17.4 |
| CN(Cc1ccco1)Cc1ccccc1CNC(=O)c1ccc[nH]1 | 0.725 | 26.7 |
| O=C1CC(N(C(=O)c2ccc3[nH]c4c(c3c2)CCCC4)C2CC2)C(=O)N1 (centres undefined) | 1.2 | -28.8 |
| Cc1cc(CN2CCc3nn(C)c(=O)cc3C2)on1 | 46.2 | 0.17 |
| Cc1noc(C)c1CCC(=O)N1CCN(CCn2cncn2)CC1 | 6.07 | -7.17 |
| Cn1cc(N2CC3(CCN(CC4CCOCC4)CC3)OCC2=O)cn1 | -2.85 | -32.8 |
| Cc1nnc2n1CCN(C(C(=O)NC1CC1)c1ccccc1)C2 (centres undefined) | -4.48 | 15.2 |
| CCn1cnnc1CNC(=O)c1cc(Cl)ccc1OC | 0.48 | -24.3 |
| Cc1cc(C(=O)N2CCC3(CCCN(CC4CC4)C3=O)C2)c(C)n1C (centres undefined) | -1.12 | -7.28 |
| COC[C@]12COC[C@H]1CN(Cc1cc(OC)cc(OC)c1)C2 | -1.51 | -6.3 |
| CSCC(C)(O)CNC(=O)c1cc(Br)ccc1Cl (centres undefined) | -0.23 | -13.2 |
| Cn1ncc(NCc2cccc(COC(C)(C)C)c2)c(Cl)c1=O | -4.13 | 12 |
| O=C(NCc1nnc2ccccn12)N1CCc2sccc2C1 | -2.69 | 1.75 |
| Cn1nc(C2CCN(C(=O)Cc3cccc(F)c3)CC2)c2cccnc21 | -2.81 | -7.51 |
| Cc1ccc(N2CCC3(CC2)CC(OCC(=O)N(C)C)CO3)nn1 (centres undefined) | -2.52 | -23.3 |
| NC(=O)c1cc(C2CCCN(CCc3ccccn3)C2)n[nH]1 (centres undefined) | -0.833 | -5.89 |
| O=C(CSc1ccccc1Cl)NS(=O)(=O)c1ccc2c(c1)OCCO2 | -8.39 | -0.0514 |
| CCCn1nc2c(cc1=O)CN(Cc1nc(CCOC)no1)CC2 | 16.9 | -17.7 |
| NC[C@H]1CC[C@H](C(NC(=O)c2ccccn2)c2ccccn2)CC1 (some centres undefined) | 1.43 | 17 |
| Cc1cc(CN2CCN(C(=O)NCc3ccc(C)s3)CC2)no1 | -8.25 | 0.0703 |
| Cc1ccc(Cn2ccc(NS(C)(=O)=O)n2)cc1 | 2.05 | -19.8 |
| Cn1cc(S(=O)(=O)N2CCCC2CC(=O)c2cccs2)cn1 (centres undefined) | 1.01 | -9.63 |
| CN(Cc1cccc(F)c1)C(=O)CN1CCCCC1Cn1cncn1 (centres undefined) | 5.47 | -9.64 |

| Structure (SMILES) | Percent Effect [1] [%] | Percent Effect [2] [%] |
| --- | --- | --- |
| CNC(=O)[C@H]1C[C@@H]2CN(C(=O)c3ccco3)C[C@@H]2N1S(C)(=O)=O | -2.01 | -24.9 |
| O=C(NCC1CCOC1)Nc1ccc(OCC(F)(F)F)nc1 (centres undefined) | -1.61 | -28.7 |
| Cn1nc(CNC(=O)C2COc3ccccc3O2)cc1C1CC1 (centres undefined) | 6.34 | 17 |
| Cn1cc(C(=O)N2CC[C@@H]3[C@@H]2CCN3Cc2cccc(F)c2)cn1 | -0.0764 | 0.579 |
| Cc1ccc(N2CC[C@H]3C[C@@H](C(=O)N4CCOCC4)O[C@H]3C2)nn1 | 0.749 | 12.8 |
| O=C1CC(c2ccccc2)c2c(n3ccsc3nc2=O)N1 (centres undefined) | -1.74 | -13.6 |
| Brc1cc2c(cc1CN1CCC(N3CCCCC3)CC1)OCCO2 | -2.09 | -51.2 |
| NC(=O)COc1ccc(CNCc2ccc(F)cc2F)cc1 | -4.09 | -18.8 |
| CC(C)Oc1ccccc1CNC(=O)N1CCC(n2cncn2)CC1 | -5.72 | -31.1 |
| Cc1nc(N)sc1C(=O)N1CCCC(c2nccn2CCCN(C)C)C1 (centres undefined) | -0.893 | 12.2 |
| O=C(NCc1ccoc1)Nc1ccc(CN2CCOC2=O)cc1 | -3.73 | -75.3 |
| CC(C)N(Cc1cccc(F)c1)Cc1nc2c(cnn2C)c(=O)[nH]1 | -5.3 | -0.112 |
| CC(C)C(=O)NCC(=O)N(C)C1CCCN(C2Cc3ccccc3C2)C1 (centres undefined) | 1.1 | 0.34 |
| c1ccc(-c2nc(CNC3CCc4ncnn4C3)co2)cc1 (centres undefined) | -3.79 | -10.8 |
| CC(O)CN1CCN(C(=O)c2ccc(N(C)C)nc2)CC1 (centres undefined) | 1.24 | -70 |
| CC(C)c1nccn1C1CCCN(C(=O)c2cnn(C)c2C2CC2)C1 (centres undefined) | -1.74 | 28.9 |
| Cn1cnnc1S(=O)(=O)C1CCN(S(=O)(=O)c2ccc(F)c(Cl)c2)CC1 | 2.04 | -2.86 |
| CSCC(=O)N1CCC2(CC1)c1ccccc1CC2O (centres undefined) | 0.357 | -32.5 |
| CCCc1noc(CCC(=O)N2CCCC2c2ccsc2)n1 (centres undefined) | -1.06 | 8.4 |
| Cc1nc(CN2CCCN(C(=O)c3ccccn3)CC2)oc1C | -0.692 | 25.9 |
| O=C(NCc1nnc2n1CCCC2)N(Cc1ccccc1F)C1CC1 | -1.44 | 7.01 |
| CCCNC(=O)N1CCN(Cc2cc(C)no2)CC1 | -0.393 | 17.7 |
| CC(C)c1nc2c(n1C)CCN(Cc1nc(-c3cccs3)no1)C2 | -1.02 | -0.957 |
| COc1cccc2c1OCC(NC(=O)NC1CCN(C3CC3)CC1)C2 (centres undefined) | -3.21 | 3.63 |
| CC(C)c1ncc(S(C)(=O)=O)c(C2CCCNC2)n1 (centres undefined) | -1.91 | 10.4 |
| c1ncn(CC2CN(Cc3csc(C4CCCC4)n3)CCO2)n1 (centres undefined) | -2.81 | 13.4 |
